Measured values from PubChem BioAssay (NCATS).
Records with an inconclusive call do not appear. Calls of active or inactive are those of the source. Calls follow the shape of the dose curve; as a rule, active = well fitted inhibition curve with a large enough effect; inconclusive = small, poorly fitted or top-dose-only effect; inactive = flat fitted curve, though single readings scatter. Numbered stars: 1 amine (or outer) side, 2 acyl side, 3 side chain; on linkers, the order of the positions; unused ones are H or OH. Bridge positions count the residues as written; N and C are the ends. Square brackets hold non-standard residues; d marks the D form. Peptide text beside a SMILES is read from it. * marks the point of attachment. ξ: configuration not given here. ΔAla(Z-3-ureido) = NC(=O)N/C=C(\N)C(=O)O; X1 = NC1=NCCC(C(N[*:1])C(=O)[*:2])N1; ξβ3hOrn = NCCCC(N)CC(=O)*; Dap = NC[CH](N)C(=O)O

Biological target: Luciferin 4-monooxygenase (Photinus pyralis) (UniProt P08659)
Sequence (P08659 whole entry, looked up): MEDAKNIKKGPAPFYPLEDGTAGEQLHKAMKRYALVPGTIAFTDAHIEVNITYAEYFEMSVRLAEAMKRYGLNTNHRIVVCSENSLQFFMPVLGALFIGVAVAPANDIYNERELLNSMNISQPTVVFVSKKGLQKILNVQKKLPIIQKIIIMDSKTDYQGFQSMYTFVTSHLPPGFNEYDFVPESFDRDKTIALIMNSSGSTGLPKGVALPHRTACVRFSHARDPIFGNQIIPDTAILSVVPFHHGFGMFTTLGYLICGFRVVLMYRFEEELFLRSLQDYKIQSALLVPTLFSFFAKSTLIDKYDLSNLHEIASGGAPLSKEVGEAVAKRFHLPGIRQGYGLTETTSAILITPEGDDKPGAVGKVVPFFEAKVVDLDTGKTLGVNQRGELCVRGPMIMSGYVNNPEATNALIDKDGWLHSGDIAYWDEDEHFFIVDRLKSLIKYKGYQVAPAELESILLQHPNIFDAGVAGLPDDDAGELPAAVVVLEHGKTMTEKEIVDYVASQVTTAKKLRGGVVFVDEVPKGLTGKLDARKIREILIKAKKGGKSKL
Assay: Biochemical firefly luciferase enzyme assay for NPC (AID 624030); also: nearly all actives have a fitted effect of over 70% in size;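 as to activity change, negative = inhibition: 0% = DMSO and -100% = full luciferase inhibition by PTC124 control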
Conditions: purified P. pyralis luciferase, luminescence, 5 min; series mostly up to 58.6 µM; activity change, negative = inhibition: at the top concentration
Description: Charcot-Marie-Tooth-Association [CMTA] National Center for Advancing Translational Sciences [NCATS] Charcot-Marie-Tooth (CMT) disease was first characterized by Jean-Martin Charcot and Pierre Marie in France and, independently, by Howard Henry Tooth in England in 1886. CMT is one of the most common inherited neurological diseases, affecting approximately 1 in 2,500 Americans. […] The most prevalent type of CMT is known as CMT1A and caused by a duplication of the PMP22 gene which leads to over-expression of this protein. PMP22 is a glycosylated intrinsic membrane protein accounting for 2-5% of the myelin protein content, and its over-expression results in demyelination and subsequently axonal loss. A pair of cellular transcription-based assays was developed in the S16 rat Schwann cell lines (Hai, M., et al., 2002) stably transfected with orthogonal reporters - firefly luciferase (Fluc) and beta-lactamase (beta-Lac) - whose expression is driven by an intronic regulatory element of the PMP22 gene (Jones, E.A., et al., 2011) to recapitulate endogenous expression of PMP22. A comprehensive library of approved drugs, the NCGC Pharmaceutical Collection (Huang, R., et al., 2011), was screened in the cross-validating platform of the orthogonal reporter assays to identify drug modulators inhibitory towards PMP22 expression. A set of counter-screens was devised to address non-specific activity of the library. An ATP-dependent CellTiter-Glo assay (developed by Promega Corp) was utilized to control cell viability. In addition, biochemical Fluc enzyme assay was performed to assess direct inhibition of the Fluc enzymatic activity. References Hai, M., Muja, N., DeVries, G.H., Quarles, R.H. and Patel, P.I. Comparative analysis of Schwann cell lines as model systems for myelin gene transcription studies. J Neurosci Res, 2002. 69(4): pp 497-508 Huang, R., Southall, N., Wang, Y., Yasgar A., Shinn P., Jadhav, A. , Nguyen, D.-T. and Austin, C.P., The NCGC pharmaceutical collection: a comprehensive resource of clinically approved drugs enabling repurposing and chemical genomics. Sci Transl Med, 2011. 3(80): p. 80ps16.
Compounds were transferred to the plates in 23nl, and one microliter/well luciferase enzyme-buffer solution (10 nM P. pyralis luciferase and 50 mM Tris Acetate final concentrations) was dispensed yielding a final reaction volume of […]. Luciferase luminescence was measured by a ViewLux plate reader within 5 minutes of enzyme-buffer addition. The % activity was determined by normalizing to the average readings of PTC124 (a positive control) relative to DMSO (0% Activity). The concentration-effect curves were then classified based on curve quality (r2), response magnitude and degree of measured activity.
Potency is read from the fitted curve at half-maximal effect.

| Compound | activity change, negative = inhibition | Potency |
| --- | --- | --- |
| CC(=O)O[C@H]1C[C@@H]2CC[C@@H]3[C@H](CC[C@]4(C)[C@H](OC(C)=O)[C@@H](N5CC[N+](C)(C)CC5)C[C@@H]34)[C@@]2(C)C[C@@H]1N1CC[N+](C)(C)CC1 | 7.44% (inactive) | – |
| C[C@@H]1O[C@@]2(CS1)CN1CCC2CC1 | -0.752% (inactive) | – |
| CCCCCCC(O)C/C=C\CCCCCCCC(=O)O (stereo not given) | -13.6% (inactive) | – |
| COC1=C(C(=O)O)N2C(=O)[C@@H](NC(=O)C(N)C3C=CCC=C3)[C@H]2SC1 (stereo not given in full) | -1.33% (inactive) | – |
| CC(C)C[C@H](NC(=O)[C@@H](Cc1c[nH]c2ccccc12)NC(=O)[C@@H](Cc1ccc(O)cc1)NC(=O)[C@@H](CO)NC(=O)[C@@H](Cc1c[nH]c2ccccc12)NC(=O)C(Cc1cnc[nH]1)NC(=O)C1CCC(=O)N1)C(=O)N[C@@H](CCCN=C(N)N)C(=O)N1CCC[C@@H]1C(=O)NCC(N)=O (stereo not given in full) | -1.39% (inactive) | – |
| CC1(C)C(/C=C/C=C/C=C/C=C2\N(CCCCS(=O)(=O)O)c3ccc4ccccc4c3C2(C)C)=[N+](CCCCS(=O)(=O)[O-])c2ccc3ccccc3c21 | – | 28.7 µM (active) |
| CC(=O)O[C@H](C)OC(=O)[C@@H](C)c1ccc(-c2ccccc2)c(F)c1 | – | inactive |
| CC1(C)S[C@@H]2[C@H](NC(=O)[C@H](N)c3ccccc3)C(=O)N2[C@@H]1C(=O)OCOC(=O)[C@@H]1N2C(=O)C[C@@H]2S(O)(O)C1(C)C | -4.12% (inactive) | – |
| CC(C)(C)CC(=O)OCC(=O)[C@@]12OC(C)(C)O[C@@H]1C[C@H]1[C@@H]3CCC4=CC(=O)C=C[C@]4(C)[C@@]3(F)[C@@H](O)C[C@]12C | -1.17% (inactive) | – |
| CO[C@@H]1[C@@H](OC2OC(C)C(OC3CC(C)(O)C(O)C(C)O3)C(N(C)C)C2O)[C@@H](CC=O)C[C@@H](C)[C@@H](OC2CCC(N(C)C)C(C)O2)/C=C/C=C/C[C@@H](C)OC(=O)C[C@H]1OC(C)=O (stereo not given in full) | -0.0945% (inactive) | – |
| CC(=O)NC(CCC(N)=O)C(=O)O (stereo not given) | -2.92% (inactive) | – |
| CC(NC(CCc1ccccc1)C(=O)O)C(=O)N1CCCC1C(=O)O (stereo not given) | -0.0943% (inactive) | – |
| O=C(CO)NCCCOc1cccc(CN2CCCCC2)c1 | 1.63% (inactive) | – |
| CCO[C@@H](Cc1ccc(OCCc2ccc(OS(C)(=O)=O)cc2)cc1)C(=O)O | -17.8% (inactive) | – |
| CCCCCCCCCCCCCCCC(=O)O[C@@H]1CC(C)=C(\C=C/C(C)=C\C=C/C(C)=C\C=C\C=C(C)\C=C\C=C(C)\C=C\C2=C(C)C[C@@H](OC(=O)CCCCCCCCCCCCCCC)CC2(C)C)C(C)(C)C1 | -3.65% (inactive) | – |
| [2H]c1c([2H])c([2H])c2c([nH]c(=S)n2C2CCN(CCCC(=O)c3ccc(F)cc3)CC2)c1[2H] | -10.2% (inactive) | – |
| Fc1ccc(C2CCNCC2COc2ccc3c(c2)OCO3)cc1 (stereo not given) | 8.57% (inactive) | – |
| CCC(=O)C(Cc1ccccc1)(Cc1ccccc1)CC(C)N(C)C (stereo not given) | 2.41% [at 123 µM] (inactive) | – |
| NC(N)=NCCCC(N)C(=O)O (stereo not given) | -0.701% (inactive) | – |
| CCOC(=O)CCC(=O)OC1C(OC2C(C)C(OC3CC(C)(OC)C(O)C(C)O3)C(C)C(=O)OC(CC)C(C)(O)C(O)C(C)C(=O)C(C)CC2(C)O)OC(C)CC1N(C)C (stereo not given) | -1.9% (inactive) | – |

| Compound | activity change, negative = inhibition | Potency |
| --- | --- | --- |
| CCCCC(=O)OCC(=O)[C@H]1[C@H](C)C[C@@H]2[C@@H]3C[C@@H](F)C4=CC(=O)C=C[C@]4(C)[C@@]3(F)[C@@H](O)C[C@@]21C | -2.37% (inactive) | – |
| CSCCC(NC(=O)[C@H](Cc1c[nH]c2ccccc12)NC(=O)CNC(=O)[C@H](CCSC)NC(=O)[C@H](Cc1ccc(OS(=O)(=O)O)cc1)NC(=O)[C@@H](N)CC(=O)O)C(=O)N[C@@H](CC(=O)O)C(=O)N[C@@H](Cc1ccccc1)C(N)=O (stereo not given in full) | -12.5% (inactive) | – |
| CCC(=O)Oc1ccc2c(c1)CCC1C2CC[C@]2(C)C(OC(=O)CC)CCC12 (stereo not given in full) | 1.77% (inactive) | – |
| O=C(CO)C(O)C(O)C(O)CO (stereo not given) | 2.01% (inactive) | – |
| CC1CC2C3CCC4=CC(=O)C=C[C@@]4(C)[C@]3(F)C(O)C[C@]2(C)[C@]1(O)C(=O)COP(=O)(O)O (stereo not given in full) | 29.4% (inactive) | – |
| C#C[C@@]1(OC(C)=O)CC[C@H]2[C@@H]3CCC4=CC(=O)CC[C@@H]4[C@H]3CC[C@@]21C | 0.854% (inactive) | – |
| CCCCCCCC(=O)CC[C@H]1[C@@H](C/C=C/CCCC(=O)OC(C)C)[C@@H](O)C[C@H]1O | 2.73% (inactive) | – |
| CCCC(=O)O[C@]1(C(=O)COC(=O)CC)CC[C@@H]2[C@@H]3CCC4=CC(=O)CC[C@]4(C)[C@H]3[C@@H](O)C[C@@]21C | 54.4% (inactive) | – |
| CC[C@H](C)[C@H](NC(=O)[C@H](CO)NC(=O)[C@H](CC(N)=O)NC(=O)[C@H](CC(C)C)NC(=O)[C@H](Cc1ccc(O)cc1)NC(=O)[C@H](CCCCN)NC(=O)[C@H](CCCCN)NC(=O)[C@@H](NC(=O)[C@H](C)NC(=O)[C@H](CCSC)NC(=O)[C@H](CCC(N)=O)NC(=O)[C@H](CCCCN)NC(=O)[C@H](CCCNC(=N)N)NC(=O)[C@H](CC(C)C)NC(=O)[C@H](CCCNC(=N)N)NC(=O)[C@@H](NC(=O)[C@H](Cc1ccc(O)cc1)NC(=O)[C@H](CC(N)=O)NC(=O)[C@H](CC(=O)O)NC(=O)[C@@H](NC(=O)[C@H](Cc1ccccc1)NC(=O)[C@@H](NC(=O)[C@H](C)NC(=O)[C@H](CC(=O)O)NC(=O)[C@H](CO)NC(=O)[C@@H](N)Cc1c[nH]cn1)C(C)C)[C@@H](C)O)[C@@H](C)O)C(C)C)C(=O)N[C@@H](CC(C)C)C(=O)N[C@@H](CC(N)=O)C(=O)O | 21.2% (inactive) | – |
| C#CC1(OC(C)=O)CCC2C3CCC4=CC(OC(C)=O)CCC4C3CCC21C (stereo not given) | -5.11% (inactive) | – |
| NCCCC(N)CC(=O)NCC1NC(=O)C(CO)NC(=O)C(N)CNC(=O)C(C2CCN=C(N)N2)NC(=O)/C(=C/NC(N)=O)NC1=O (stereo not drawn) (H-[Dap]S[Dap](ξβ3hOrn)[ΔAla(Z-3-ureido)][X1]; lactam 1-C; configuration not given here) | 9.77% (inactive) | – |
| C[N+](C)(C)CCOP(=O)(O)OP(=O)([O-])OCC1OC(n2ccc(N)nc2=O)[C@H](O)[C@@H]1O (stereo not given in full) | -4.62% (inactive) | – |
| CO/N=C(\C(=O)N[C@@H]1C(=O)N2C(C(=O)O)=C(Cn3nnc(C)n3)CS[C@H]12)c1csc(N)n1 | 0.691% (inactive) | – |
| c1cnc2cc3c(cc2n1)[C@@H]1CNC[C@@H]3C1 | 1.04% (inactive) | – |
| CCC[C@H]1C[C@H](C(=O)NC(C(C)Cl)C2O[C@@H](SC)C(OP(=O)(O)O)[C@@H](O)[C@@H]2O)N(C)C1 (stereo not given in full) | -0.944% (inactive) | – |
| CCC(C)C1OC2(C=CC1C)CC1CC(C/C=C(/C)C(OC3CC(OC)C(OC4CC(OC)C(NC(C)=O)C(C)O4)C(C)O3)C(C)/C=C\C=C3\COC4C(O)C(C)=CC(C(=O)O1)C34O)O2 (stereo not given) | -9.07% (inactive) | – |
| CCN1CCN(C(=O)N[C@H](C(=O)N[C@@H]2C(=O)N3[C@@H](C(=O)O)C(C)(C)S[C@@H]23)c2ccccc2)C(=O)C1=O | -6.63% (inactive) | – |
| CN[C@H](CC(C)C)C(=O)N[C@H]1C(=O)N[C@@H](CC(N)=O)C(=O)N[C@H]2C(=O)N[C@H]3C(=O)N[C@H](C(=O)N[C@H](C(=O)O)c4cc(O)cc(O)c4-c4cc3ccc4O)[C@H](O)c3ccc(c(Cl)c3)Oc3cc2cc(c3O[C@@H]2OC(CO)[C@@H](O)[C@H](O)[C@H]2O[C@H]2C[C@](C)(N)[C@H](O)[C@H](C)O2)Oc2ccc(cc2Cl)[C@H]1O (stereo not given in full) | -5.7% (inactive) | – |
| Cc1c(C)c2c(c(C)c1OC(=O)CCC(=O)OCCO)CC[C@](C)(CCC[C@H](C)CCC[C@H](C)CCCC(C)C)O2 | 4.26% (inactive) | – |
| CCC[C@@H]1CC(C(=O)NC(C2O[C@H](SC)C(OP(=O)(O)O)[C@H](O)[C@H]2O)[C@H](C)Cl)N(C)C1 (stereo not given in full) | -3.85% (inactive) | – |
